“And” between values parts separate entries of the source, which are not always exact repeats. Identical values can stand only once. Records with an inconclusive call do not appear. More than one record can exist for a structure, and the calls need not agree. The source made the active and inactive calls. Unless noted, the call rests on the fitted dose curve; in most records, active means well fitted curve in the direction sought with a large enough effect in the repeat runs; inconclusive means weak or mixed curves; inactive means no such curve, though single readings can be large; an effect the other way counts as inactive or inconclusive.

Test [1] can be described thus: qHTS assay to identify aromatase inhibitors - cell viability counter screen (AID 743084).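 Further: cells stimulated with testosterone during compound exposure; nearly all actives have a fitted effect of over 55% in size.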 Further: potency means the concentration at half of the fitted maximal effect.
In test [2] the target is Aryl hydrocarbon receptor (Homo sapiens) (UniProt P35869). Briefly: qHTS assay to identify small molecule that activate the aryl hydrocarbon receptor (AhR) signaling pathway (AID 743085). Further: nearly all actives have a fitted effect of over 15% in size. Further: potency means the concentration at half of the fitted maximal effect.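 On activation: HG2L7.5c1 human HepG2 liver cells with stably integrated DRE-driven firefly reporter; series mostly up to about 70 µM.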 The essentials: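 Stably transfected human liver carcinoma cells (HG2L7.5c1; 20 DRE-firefly luciferase) were incubated 5 h, dosed, and kept 24 h at 37C. Agonism was scored from increased luciferase luminescence.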
Chain of Aryl hydrocarbon receptor (Homo sapiens) (P35869 whole entry, looked up): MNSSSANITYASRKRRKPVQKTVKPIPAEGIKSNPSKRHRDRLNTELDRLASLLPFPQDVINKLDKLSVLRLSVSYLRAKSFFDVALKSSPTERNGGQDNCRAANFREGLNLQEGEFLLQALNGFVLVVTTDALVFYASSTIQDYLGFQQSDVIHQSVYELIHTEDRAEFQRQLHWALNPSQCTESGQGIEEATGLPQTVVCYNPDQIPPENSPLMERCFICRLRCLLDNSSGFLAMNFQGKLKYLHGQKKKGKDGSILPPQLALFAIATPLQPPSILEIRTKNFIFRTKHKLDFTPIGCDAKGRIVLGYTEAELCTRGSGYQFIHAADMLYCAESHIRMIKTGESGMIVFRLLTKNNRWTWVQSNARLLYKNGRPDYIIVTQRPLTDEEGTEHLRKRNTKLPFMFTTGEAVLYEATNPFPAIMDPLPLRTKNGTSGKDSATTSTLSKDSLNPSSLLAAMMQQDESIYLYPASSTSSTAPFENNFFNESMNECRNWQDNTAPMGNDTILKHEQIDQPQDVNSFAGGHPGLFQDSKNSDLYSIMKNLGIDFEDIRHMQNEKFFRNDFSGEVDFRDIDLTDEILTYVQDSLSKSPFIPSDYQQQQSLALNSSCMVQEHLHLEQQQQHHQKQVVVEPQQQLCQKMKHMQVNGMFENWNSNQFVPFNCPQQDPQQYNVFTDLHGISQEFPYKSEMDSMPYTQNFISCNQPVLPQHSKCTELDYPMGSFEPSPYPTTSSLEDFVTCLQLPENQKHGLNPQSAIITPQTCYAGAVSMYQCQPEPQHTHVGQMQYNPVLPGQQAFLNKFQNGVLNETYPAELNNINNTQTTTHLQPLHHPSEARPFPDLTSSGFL
In general terms: Quantitative high-throughput screening tests each substance at several concentrations.

Test [3] in a line: qHTS assay to identify small molecule antagonists of the peroxisome proliferator-activated receptor gamma (PPARg) signaling pathway - cell viability counter screen (AID 743194). Further: nearly all actives have a fitted effect of over 55% in size. Further: potency means the concentration at half of the fitted maximal effect. In short, it runs like this:
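PPARg-UAS-bla HEK293H cells were plated, rested 5 h at 37 C, then treated with compounds plus rosiglitazone (50 nM final) for 17 h at 37 C; viability was then read by CellTiter-Glo luminescence after 30 min at room temperature.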

Test [4] can be described thus: qHTS assay for small molecule agonists of the antioxidant response element (ARE) signaling pathway (AID 743202; active means well fitted activation curve with a large enough effect in the signal ratio in the repeat runs, not every such curve was filed as active; the % refers to the signal ratio; further: potency means the concentration at half of the fitted maximal effect). In short, it runs like this:
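Following a 16 h, 37 C exposure of reporter HepG2 cells (ARE-driven beta-lactamase, 2,000 cells/well) to compounds, FRET substrate was applied for 2 h at room temperature and fluorescence intensity recorded.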

A short description of test [5]: qHTS assay for small molecule agonists of the antioxidant response element (ARE) signaling pathway - cell viability counter screen (AID 743203; calls by dose curve; further: nearly all actives have a fitted effect of over 55% in size; further: potency means the concentration at half of the fitted maximal effect). In short, it runs like this: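 Parallel cytotoxicity read-out for the ARE-bla screen: HepG2 reporter cells, 16 hrs with compounds, then CellTiter-Glo luminescence.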
Test [6] in a line: qHTS assay for small molecule activators of the heat shock response signaling pathway - cell viability counter screen (AID 743209). Further: nearly all actives have a fitted effect of over 50% in size. Further: potency means the concentration at half of the fitted maximal effect. In short, it runs like this:
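To flag cytotoxic compounds, HSE-bla HeLa cells plated at 1500 cells/well were dosed for 5 h at 37 C, followed by the reporter FRET read and then CellTiter-Glo, with luminescence recorded 30 min after reagent addition.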

Test [7] can be described thus: qHTS assay for small molecule activators of the heat shock response signaling pathway (AID 743210; active means well fitted activation curve with a large enough effect in the signal ratio in the repeat runs, with a control signal flat, not every such curve was filed as active; the % refers to the signal ratio; further: series mostly up to about 63 µM). The essentials: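 Heat shock element–beta-lactamase HeLa reporter cells; qHTS with compounds for 5 h at 37 C; detection by FRET substrate fluorescence after 2.5 h at RT.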
For test [8], the target named is Peroxisome proliferator-activated receptor gamma (Homo sapiens) (UniProt P37231). Description: qHTS assay to identify small molecule agonists of the peroxisome proliferator-activated receptor gamma (PPARg) signaling pathway (AID 743094; active means well fitted activation curve with a large enough effect in the signal ratio in the repeat runs, not every such curve was filed as active; the % refers to the signal ratio). In short, it runs like this: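 Fluorescence-based beta-lactamase readout in HEK293H PPARg UAS-bla cells after 17 h compound exposure (37C) and 1 h B/G FRET substrate incubation at room temperature.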
Chain of Peroxisome proliferator-activated receptor gamma (Homo sapiens) (P37231 whole entry, looked up): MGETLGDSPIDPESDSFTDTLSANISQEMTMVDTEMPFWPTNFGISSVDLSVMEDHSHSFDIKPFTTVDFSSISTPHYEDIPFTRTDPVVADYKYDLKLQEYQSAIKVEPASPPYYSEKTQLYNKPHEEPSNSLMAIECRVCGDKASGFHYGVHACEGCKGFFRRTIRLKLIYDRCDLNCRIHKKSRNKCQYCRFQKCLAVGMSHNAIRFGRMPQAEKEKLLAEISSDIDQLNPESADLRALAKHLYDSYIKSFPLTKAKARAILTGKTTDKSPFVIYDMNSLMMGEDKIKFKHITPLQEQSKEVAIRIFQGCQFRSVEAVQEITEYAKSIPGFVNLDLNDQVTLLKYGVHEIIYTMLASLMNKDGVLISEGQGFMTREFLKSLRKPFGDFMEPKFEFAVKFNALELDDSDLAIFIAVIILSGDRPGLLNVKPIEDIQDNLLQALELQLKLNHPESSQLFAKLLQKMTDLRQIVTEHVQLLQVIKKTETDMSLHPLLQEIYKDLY

Test [9] has the same target. Briefly: qHTS assay to identify small molecule antagonists of the peroxisome proliferator-activated receptor gamma (PPARg) signaling pathway (AID 743191; calls by dose curve; further: nearly all actives have a fitted effect of over 30% in size; further: potency means the concentration at half of the fitted maximal effect). The essentials:
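GeneBLAzer PPARg UAS-bla HEK293H cells carrying a UAS-driven beta-lactamase reporter were plated at 3000 cells/well, preincubated 5 h at 37C, then given compound for 17 h at 37C; LiveBLAzer B/G FRET substrate was read after 1 h at room temperature.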

The nature of test [10]: qHTS assay to identify small molecule that activate the aryl hydrocarbon receptor (AhR) signaling pathway - cell viability counter screen (AID 743086). Further: nearly all actives have a fitted effect of over 45% in size. Further: potency means the concentration at half of the fitted maximal effect. The essentials: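 HepG2-AhR-luc (HG2L7.5c1) cells, 4000/well, were preincubated 5 h at 37C, exposed to compound in qHTS format for 24 hr at 37C, then given CellTiter-Fluor for 30 min; viability was read as fluorescence in the reporter wells.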

With `Cc1cccc(S(=O)(=O)O)c1C`, the Potency entry in [1], in test [2], in test [3], in [4], in test [5] and in [6] was “inactive” each time. The Potency entry in test [7] is “inactive”.
As for `Cc1cc(O)c(C(C)(C)C)cc1C(C)(C)C`, the Potency is 54.5 µM (active) in [1], 49 µM (active) in [3], 54.5 µM (active) in test [5] and 43.6 µM (active) in [6]. Also, the Potency result in test [2] is “inactive”.
Consider `CCCCCCCCn1sc(Cl)c(Cl)c1=O`, for which the Potency in test [1] is 5.45 µM (active); in test [9], 49 µM (active); in test [3], 21.9 µM (active); in [5] it was 4.33 µM (active). Further, the Potency entry in test [2] and in test [8] was “inactive” each time.
`O=[N+]([O-])c1cc(Cl)c(Cl)c(Cl)c1Cl`: the Potency in test [1] was 60.9 µM (active); in test [4], 3.42 µM (active). Besides, the Potency result in test [2], in test [8] and in [3] was “inactive” throughout.
With `COC(=O)C1=C(C)NC(C)=C(C(=O)OCC(C)C)C1c1ccccc1[N+](=O)[O-]` (configuration not stated), the Potency in test [1] was 33.5 µM (active) and 61.1 µM (active); in test [2], 9.44 µM (active); in test [4], 23.7 µM (active). The Potency result in test [3], in test [5] and in test [6] was “inactive” in each case.
Consider `CC(C)(C)CC(C)(C)c1ccc(O)c(Cc2ccc(Cl)cc2Cl)c1`, for which the Potency result in test [1] and in test [10] was “inactive” each time. The Potency in test [5] was 13.3 µM (active).
In the case of `COc1cc(-c2ccc(N=C=O)c(OC)c2)ccc1N=C=O`, the Potency entry in test [1], in test [10], in [8], in [3], in test [5] and in test [6] was “inactive” each time. In addition, the Potency entry in test [7] was “inactive”.
Consider `Cc1onc(-c2ccccc2Cl)c1C(=O)N[C@@H]1C(=O)N2[C@@H]1SC(C)(C)[C@@H]2C(=O)O`, for which the Potency entry in test [1], in [10], in test [8], in test [9], in test [5] and in test [7] was “inactive” in each case.
As to `O=C(Nc1ccc(Oc2ccc(Cl)cc2)c(Cl)c1)c1cc(I)cc(I)c1O`, the Potency result in test [1], in test [10] and in test [8] was “inactive” in each case.
Turning to `Clc1ccccc1C(c1ccccc1)(c1ccccc1)n1ccnc1`, the Potency result in test [1] is “inactive”. For the same compound, the Potency result in test [10] was “inactive and 54.5 µM (active)”; in [3], 24.5 µM (active); in test [5], 30.6 µM (active).
Turning to `CC[C@H]1O[C@]2(CC[C@@H]1C)C[C@@H]1C[C@@H](C/C=C(\C)C[C@@H](C)/C=C/C=C3\CO[C@@H]4[C@H](O)C(C)=C[C@@H](C(=O)O1)[C@]34O)O2`, the Potency was 27.1 µM (active) in [1], 19.3 µM (active) in [3], 21.5 µM (active) in test [5] and 6.85 µM (active) in test [6]. Further, in test [2], the Potency result was “inactive”.
Regarding `CC(C)(C)c1ccc(C(=O)CCCN2CCC(OC(c3ccccc3)c3ccccc3)CC2)cc1`, the Potency entry in test [1] and in [10] was “inactive” throughout. Further, the Potency in [5] and in [6] was 29.8 µM (active) in each case.
Consider `Cc1ccc2oc(CN(Cc3ccccc3)C(=O)Nc3c(F)cc(F)cc3F)c(-c3ccc(Cl)cc3)c2c1`, for which the Potency result in test [1], in [10], in test [3], in test [5] and in [6] was “inactive” each time.
Take `Oc1ccc(N=Nc2ccccc2)cc1`: the values for the Potency in [1] and in [2] were 31 µM (active) and 61.9 µM (active), respectively. The Potency result in test [3], in test [5] and in [7] was “inactive” in each case.
`CC(C)(C)c1ccc(C(=O)O)cc1`: the Potency result in [1], in [10], in test [3], in test [4], in [5] and in test [6] was “inactive” throughout. Further, the Potency result in test [7] was “inactive”.
`CCCCCCCCCCCCCCCCCC[N+](C)(C)C`: the results for the Potency in test [1], in [3] and in [5] were 27.4 µM (active), 27.6 µM (active) and 48.7 µM (active), respectively. Further, in test [10], the Potency result is “inactive”.
Take `C=C(C)C(=O)OCC(O)COc1ccc(C(C)(C)c2ccc(OCC(O)COC(=O)C(=C)C)cc2)cc1` (configuration not stated): the Potency in [1] is 61.1 µM (active). Further, the Potency entry in test [10] and in [5] was “inactive” each time.
Turning to `CC(C)OC(=O)c1cc2c(OCC(O)CNC(C)(C)C)cccc2[nH]1` (configuration not stated), the Potency result in test [1], in test [10], in test [5], in [6] and in test [7] was “inactive” each time.
Take `CCC(C)Nc1ccc(NC(C)CC)cc1` (configuration not stated): the Potency in test [1] was 8.8 µM (active); in test [10] it was 55.5 µM (active); in test [3], 12.5 µM (active); in [5], 7.84 µM (active); in test [6] it was 22.3 µM (active).
Consider `COc1cccc2c1C(=O)c1c(O)c3c(c(O)c1C2=O)C[C@@](O)(C(=O)CO)C[C@@H]3O[C@H]1C[C@H](N)[C@H](O[C@@H]2CCCCO2)[C@H](C)O1`, for which the Potency in [1] was 13.3 µM (active); in test [10], 6.68 µM (active). Also, the Potency result in [7] was “inactive”.
With `CCCCCCCCCCCC[N+](C)(C)CCCCCCCCCCCC`, the Potency in test [1] is 21.7 µM (active); in [5] it was 24.3 µM (active); in test [6], 43.6 µM (active). Further, the Potency entry in [2] is “inactive”.

(Values after PubChem BioAssay (Tox21).)
